Bioassay records as filed in PubChem.
This is one part of a sample in which hits are shown more often than they occur.
NS1 function inh: qHTS Assay for Inhibitors of Influenza NS1 Protein Function; Potency, µM (titrated, usually from 46.1 µM), for inactives: at the highest dose activity, positive = more growth; 270,000 compounds, 0.4% hits; AID 2326, 2010; calls by dose curve; note: actives are rising curves; nearly all actives have a fitted effect of over 50% in size
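Recovery from NS1-induced slow growth read by OD600 in budding yeast switched to galactose assay medium (pH 6.0, -URA) at 1:100 dilution. Compound 23 nl per well; the matching strain lacking NS1 serves as control.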
Cruzain inh Det: qHTS Assay for Promiscuous and Specific Inhibitors of Cruzain (with detergent); purified cruzain, Z-FR-AMC fluorescence, 0.01% Triton; Potency, µM, inactives show max response, negative = inhibition, hits mostly inhibitors; 200,000 compounds, 0.43% hits; AID 1478, 2009;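 note: plate controls were neutral wells for no effect and buffer without enzyme for full effect; nearly all actives have a fitted effect of over 40% in size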
Target sequence (P25779 123-467 limits assumed): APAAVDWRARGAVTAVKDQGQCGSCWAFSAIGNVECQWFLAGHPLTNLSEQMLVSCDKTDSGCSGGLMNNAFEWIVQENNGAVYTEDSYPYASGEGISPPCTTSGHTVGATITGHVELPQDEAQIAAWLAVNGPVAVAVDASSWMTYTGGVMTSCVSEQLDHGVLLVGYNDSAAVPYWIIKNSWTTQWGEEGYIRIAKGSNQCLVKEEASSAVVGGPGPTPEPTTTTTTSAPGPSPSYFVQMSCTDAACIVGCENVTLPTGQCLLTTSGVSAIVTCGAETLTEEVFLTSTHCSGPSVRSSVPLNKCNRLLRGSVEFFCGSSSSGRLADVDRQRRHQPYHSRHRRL
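Detergent-containing run (0.01% Triton X-100) in acetate buffer pH 5.5 with 5 mM DTT: enzyme at 1.5 nM final, 15 min compound preincubation at room temperature, then 2 uM Z-FR-AMC substrate. Activity taken as 60 s fluorescence increase at 360/450 nm.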
Cruzain noTriton: qHTS Assay for Promiscuous and Specific Inhibitors of Cruzain (without detergent) | AID 1476, 2009 | 200,000 compounds, 2.3% hits | purified cruzain, Z-FR-AMC fluorescence, no detergent | Potency, µM, inactives show max response, negative = inhibition, usual class: inhibitors;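 note: plate controls were enzyme without inhibitor for no effect and buffer without enzyme for full effect; nearly all actives have a fitted effect of over 40% in size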
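Purified cruzain at 1.5 nM, pre-incubated 15 min with compound at room temperature in 100 mM sodium acetate pH 5.5, 5 mM DTT, 0.00005% Triton X-100. Reaction started with 2 uM Z-FR-AMC; AMC fluorescence increase over 60 s gives rate.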
* hit, by the source's call. Unless noted, calls come from the whole dose curve; as a rule, active = well fitted curve in the direction sought with a large enough effect; inconclusive = small, poorly fitted or top-dose-only effect, or another doubt; inactive = no such curve, though single readings can be large; an effect the other way counts as inactive or inconclusive. Potency is the fitted concentration of half-maximal effect.

`O=C(NCCc1cn2ccccc2n1)C1CCCCC1` gave NS1 function inh -25%, Cruzain inh Det -4% and Cruzain noTriton 16µM*.
For COc1ccc(-c2nnc(-c3ccc(N)cc3)o2)cc1 the results were NS1 function inh -4%, Cruzain inh Det -5% and Cruzain noTriton -17%.
`COc1ccccc1-c1nnc(SCC(=O)O)n1-c1ccc(C)cc1` gave NS1 function inh 3%.
For O=C(Nc1cc(Cl)cc(Cl)c1)c1cc(S(=O)(=O)N2CCc3ccccc3C2)ccc1F the results were Cruzain inh Det 1% and Cruzain noTriton 16µM*.
Cc1csc2nc(COC(=O)CNC(=O)c3ccccc3Cl)cc(=O)n12 was read as Cruzain inh Det 25µM* and Cruzain noTriton 20µM*.
For COc1cc(C(=O)Nc2nnc(CC(C)(C)C)s2)cc(OC)c1OC the results were Cruzain inh Det -6% and Cruzain noTriton inconclusive.
For Cc1ccc(S(=O)Cc2ccc(C(=O)NCc3ccc(OC(C)C)cc3)o2)cc1 (stereo not given) the results were Cruzain inh Det -3% and Cruzain noTriton 23%.
Screening Cc1ccc(C)c(OCCCC(=O)O)c1 returned NS1 function inh -49%, Cruzain inh Det -1% and Cruzain noTriton -2%.
Screening O=C(c1ccc(Br)cc1)c1cn[nH]c1-c1ccccc1O returned NS1 function inh 3%.
Screening CC(C)(C)[C@@H]1C=C(C(=O)Nc2ccccc2)O[C@H](OCc2ccc(CO)cc2)C1 returned NS1 function inh -12%.
`COc1ccccc1NC(=O)c1cc(C(=O)Nc2ccccc2OC)cc([N+](=O)[O-])c1` gave NS1 function inh -2%.
CC1(C)Oc2ccc3ccc(=O)oc3c2C(/C=N/O)=C1Cl was read as NS1 function inh 2%.
`N#C/C(=C\c1ccc(-c2ccc(F)cc2)o1)C(=O)Nc1nc(-c2cccs2)cs1` gave NS1 function inh 14%, Cruzain inh Det 5% and Cruzain noTriton 6.3µM*.
`O=C(NC1CCCCCCC1)c1ccccc1-c1ccccc1` gave NS1 function inh -9%, Cruzain inh Det 0% and Cruzain noTriton -8%.
For Cn1c(NCCN)nc2c1c(=O)n(Cc1ccccc1)c(=O)n2C the results were Cruzain inh Det -3% and Cruzain noTriton -19%.
For COc1cc(C2=N/C(=C\c3ccccc3)C(=O)O2)cc(OC)c1OC the results were Cruzain inh Det 3% and Cruzain noTriton -8%.
`COC(=O)c1ccc(OCC(O)CN2C(=O)NC(C)(C)C2=O)cc1` (stereo not given) gave NS1 function inh -2%, Cruzain inh Det 3% and Cruzain noTriton -5%.
`Cc1cccc(OCCCSc2nc(-c3ccc(C(C)(C)C)cc3)nc3cc(=O)[nH]n23)c1C` gave Cruzain inh Det -11% and Cruzain noTriton 10µM*.
Cc1ccc(CNC(=O)C2CCN(S(=O)(=O)c3c(C)noc3/C=C/c3cccs3)CC2)cc1 was read as Cruzain inh Det -5% and Cruzain noTriton 0%.
O=C(Nc1ccccc1)N1CCCN(c2ccc(C(F)(F)F)cn2)CC1 was read as NS1 function inh 1%.
`CSCCC(NC(=O)c1ccc([N+](=O)[O-])cc1Cl)C(=O)OCC(=O)NCC(F)(F)F` (stereo not given) gave NS1 function inh 2%, Cruzain inh Det inconclusive and Cruzain noTriton inconclusive.
CSCCC(NC(=O)c1ccccc1)C(=O)OCC(=O)Nc1ccc(C)c(Cl)c1 (stereo not given) was read as NS1 function inh -22%, Cruzain inh Det 14µM* and Cruzain noTriton -14%.
For S=C(Nc1cccnc1)N1CCc2ccccc21 the results were NS1 function inh 1%.
O=c1[nH]c(CSc2ncnc3sccc23)nc2cc(C(F)(F)F)ccc12 was read as NS1 function inh 1%.
`O=C(CSc1nnc2scc(-c3ccccc3)n12)N1CCN(Cc2ccccc2)CC1` gave NS1 function inh -5%, Cruzain inh Det -5% and Cruzain noTriton -9%.
For Cc1ccc(CNc2nc3ccc(C)cc3n3nnnc23)cc1 the results were Cruzain inh Det -2% and Cruzain noTriton -7%.
Screening Cc1ccccc1C(=O)Oc1cc(-c2ccc3c(c2)OCO3)cc(=O)c2c(C)oc(C)c12 returned Cruzain inh Det -9% and Cruzain noTriton 20µM*.
Screening CCOc1ccc(C(=O)Nc2c(C)nc(Nc3ccccc3)nc2Nc2ccccc2)cc1OCC returned Cruzain inh Det -13% and Cruzain noTriton inconclusive.
For N#CCSc1nc2sccc2c(=O)n1-c1ccccc1 the results were NS1 function inh 16%.
For Cc1csc(NC(=O)c2cc3c(C)nn(Cc4ccccc4Cl)c3s2)n1 the results were NS1 function inh 3%, Cruzain inh Det -6% and Cruzain noTriton 25µM*.
For O=C1NC(=O)/C(=C/c2ccccc2Oc2ccc(Cl)cc2)S1 the results were NS1 function inh 1%, Cruzain inh Det 2% and Cruzain noTriton 20µM*.
For O=C(Cn1c(-c2cccs2)cc2cc(F)ccc21)NCCc1ccc(Cl)cc1 the results were Cruzain inh Det -2% and Cruzain noTriton 13µM*.
`Cc1ccc(CSc2nnc([C@@H]3CCCN3)o2)cc1` gave NS1 function inh 16%, Cruzain inh Det 0% and Cruzain noTriton -5%.
`C=Cn1ccnc1P(=S)(c1ccc(N(C)C)cc1)c1nccn1C=C` gave NS1 function inh -6%, Cruzain inh Det 0% and Cruzain noTriton inconclusive.
Cc1[nH]nc(-c2ccc(OCc3cnn(-c4ccccc4)c3)c(C)c2O)c1Oc1ccccc1 was read as NS1 function inh 2%, Cruzain inh Det 8% and Cruzain noTriton 13µM*.
Screening O=C(Nc1ccccc1C(=O)O)c1cccc(S(=O)(=O)Nc2ccc(Br)cc2)c1 returned NS1 function inh 17%.
`COC(=O)c1sccc1-c1ccc(/C=N/OC(=O)c2cccs2)o1` gave NS1 function inh -6%.
For Cn1c(N)c(C(=O)COC(=O)c2cc(-c3ccccc3)nc3ccccc23)c(=O)n(Cc2ccccc2)c1=O the results were NS1 function inh inconclusive, Cruzain inh Det 0% and Cruzain noTriton 13µM*.
For Cc1onc(-c2c(F)cccc2Cl)c1C(=O)OCC(=O)NC(c1ccccc1)c1ccccc1 the results were NS1 function inh 0%, Cruzain inh Det -4% and Cruzain noTriton 32µM*.
For CC(=O)NC(Cc1ccccc1)C(=O)OCC(=O)c1ccccc1 (stereo not given) the results were NS1 function inh -34%, Cruzain inh Det -4% and Cruzain noTriton -1%.
Cc1cc(C)c(NC(=O)Cn2c(=O)n(CCC(C)C)c(=O)c3cccnc32)c(C)c1 was read as Cruzain inh Det 1% and Cruzain noTriton -10%.
